Inconclusive results are not listed. Calls of active or inactive are those of the source. Unless noted, calls follow the shape of the dose curve; as a rule, active = well fitted curve in the direction sought with a large enough effect in the repeat runs; inconclusive = weak or mixed curves; inactive = no such curve, though single readings can be large; an effect the other way counts as inactive or inconclusive.
Assays:
[1] = qHTS RealTime-Glo MT Cell Viability Assay in HEK293 cells - 0 hour (AID 1224880); also: top concentration of the series differs between compounds; nearly all actives have a fitted effect of over 45% in size
How it was run: (§1)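 Viable HEK293 cells reduce a cell-permeant prosubstrate; the product diffuses out and is consumed by NanoLuc in the medium to give light. Compounds went in after a 5 h incubation and plates were read over the treatment course.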

[2] = A CellTox Green Cytotoxicity Assay to monitor cytotoxicity in HEK293 cells - 32 hour (AID 1224881); also: nearly all actives have a fitted effect of over 40% in size
How it was run: (§2)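 Fluorescence intensity, read at 0, 8, 16, 24, 32 and 40 h of compound treatment, reflected dye binding to DNA of dead HEK293 cells; compounds (23 nL, DMSO) were added 5 h after plating cells with reagent.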

[3] = A CellTox Green Cytotoxicity Assay to monitor cytotoxicity in HepG2 cells - 0 hour (AID 1224882); also: nearly all actives have a fitted effect of over 35% in size
How it was run: (§3)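 Using 1536-well format, dye-containing HepG2 suspension was seeded, allowed 5 h at 37 C/5% CO2, dosed by pintool with compounds, positive and negative controls, and imaged for fluorescence across 40 h.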

[4] = A CellTox Green Cytotoxicity Assay to monitor cytotoxicity in HepG2 cells - 32 hour (AID 1224883); also: nearly all actives have a fitted effect of over 50% in size
How it was run: as §3

[5] = A CellTox Green Cytotoxicity Assay to monitor cytotoxicity in HEK293 cells - 8 hour (AID 1224884); also: nearly all actives have a fitted effect of over 35% in size
How it was run: as §2

[6] = qHTS RealTime-Glo MT Cell Viability Assay in HepG2 cells - 16 hour (AID 1224885); also: nearly all actives have a fitted effect of over 50% in size
How it was run: (§4)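 Tox21 10K library screened in qHTS format on HepG2 cells carrying RealTime-Glo reagents. Compounds were added after a 5 h preincubation, and the luminescent signal from continuous culture was measured repeatedly during 40 h treatment.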

[7] = qHTS RealTime-Glo MT Cell Viability Assay in HEK293 cells - 24 hour (AID 1224886); also: top concentration of the series differs between compounds; nearly all actives have a fitted effect of over 50% in size
How it was run: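 Luminescence generated by NanoLuc from substrate produced by living HEK293 cells served as the viability signal. Each value reflects the reading at its stated time point during continuous 40 h compound exposure at 37 C.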

[8] = qHTS RealTime-Glo MT Cell Viability Assay in HepG2 cells - 0 hour (AID 1224889); also: nearly all actives have a fitted effect of over 50% in size
How it was run: as §4

[9] = A CellTox Green Cytotoxicity Assay to monitor cytotoxicity in HepG2 cells - 8 hour (AID 1224890); also: nearly all actives have a fitted effect of over 45% in size
How it was run: as §3

[10] = qHTS assay to identify small molecule antagonists of the estrogen receptor alpha (ER-alpha) signaling pathway using the BG1 cell line in the presence of 0.1 nM 17-beta-estradiol - cell viability counter screen (AID 1259241); also: nearly all actives have a fitted effect of over 40% in size
How it was run: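 Measures cytotoxicity alongside the ER-alpha antagonist readout: VM7Luc4E2 cells, charcoal-stripped serum, 0.1 nM 17beta-estradiol final, 22 hr compound incubation at 37C, CellTiter-Fluor fluorescence.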

[11] = qHTS assay to identify small molecule antagonists of the androgen receptor (AR) signaling pathway using the MDA cell line in the presence of 0.5 nM R1881 - cell viability counter screen (AID 1259242); also: nearly all actives have a fitted effect of over 45% in size
How it was run: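 Viability of MDA-kb2 cells was multiplexed with the luciferase AR readout; after 16 hr with compounds and R1881 at 0.5 nM final, CellTiter-Fluor fluorescence was recorded.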

[12] = qHTS assay to identify small molecule HDAC inhibitors (AID 1259364);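 also: wild-type HCT-116 cells with endogenous class I/II HDAC activity; top concentration of the series differs between compounds; nearly all actives have a fitted effect of over 45% in size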
How it was run: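 Read-out: luminescence of HDAC-Glo I/II reagent, 30 min RT, reflecting class I/II deacetylase activity in whole HCT-116 cells pre-exposed 2 h to DMSO-dissolved compounds.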

[13] = qHTS assay to identify small molecule HDAC inhibitors - cell viability counter screen (AID 1259365)
How it was run: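 Following a 2hr exposure of overnight-plated wild-type HCT-116 cells to DMSO-delivered compounds, CellTiter-Glo was added and luminescence recorded after 30min at room temperature.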

[14] = qHTS assay to identify small molecule agonists of the sonic hedgehog signaling (Shh) pathway - cell viability counter screen (AID 1259366); also: nearly all actives have a fitted effect of over 50% in size
How it was run: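 After a 4hr attachment at 37C, NIH/3T3 cells bearing an integrated Gli1-driven luciferase reporter were dosed with compounds. Treatment lasted 24hr, with the final hour including CellTiter-Fluor for a fluorescence viability measurement.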

[15] = qHTS assay to identify small molecule antagonists of the sonic hedgehog signaling (Shh) pathway - cell viability counter screen (AID 1259367); also: nearly all actives have a fitted effect of over 55% in size
How it was run: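 NIH/3T3-derived Gli1-Luc reporter cells (2,000 per well) rested 4 hr at 37 C, then received DMSO compounds plus conditioned medium. After 23 hr of treatment, CellTiter-Fluor was added for 1 hr at 37C and fluorescence read.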

[16] = qHTS RealTime-Glo MT Cell Viability Assay in HEK293 cells - 8 hour (AID 1224887)
How it was run: as §1

[17] = A CellTox Green Cytotoxicity Assay to monitor cytotoxicity in HEK293 cells - 16 hour (AID 1224888); also: nearly all actives have a fitted effect of over 35% in size
How it was run: as §2

[18] = qHTS assay to identify small molecule phospholipidosis (PLD) inducers (AID 1259344; active = well fitted curve in the direction sought with a large enough effect; an effect the other way counts as inactive or inconclusive)
How it was run: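 HepG2 cells on collagen I, attached 4 h at 37 C, were co-treated with compound and LipidTOX Red dye for 24 h at 37 C, then fixed with paraformaldehyde plus Hoechst 33342 and imaged by high-content microscopy for phospholipid accumulation.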

[19] = molecular target: Estrogen receptor (Homo sapiens) (UniProt P03372); assay: qHTS assay to identify small molecule antagonists of the estrogen receptor alpha (ER-alpha) signaling pathway using the BG1 cell line in the presence of 0.1 nM 17-beta-estradiol (AID 1259244); also: nearly all actives have a fitted effect of over 50% in size
Chain of Estrogen receptor (Homo sapiens) (P03372 whole entry, looked up): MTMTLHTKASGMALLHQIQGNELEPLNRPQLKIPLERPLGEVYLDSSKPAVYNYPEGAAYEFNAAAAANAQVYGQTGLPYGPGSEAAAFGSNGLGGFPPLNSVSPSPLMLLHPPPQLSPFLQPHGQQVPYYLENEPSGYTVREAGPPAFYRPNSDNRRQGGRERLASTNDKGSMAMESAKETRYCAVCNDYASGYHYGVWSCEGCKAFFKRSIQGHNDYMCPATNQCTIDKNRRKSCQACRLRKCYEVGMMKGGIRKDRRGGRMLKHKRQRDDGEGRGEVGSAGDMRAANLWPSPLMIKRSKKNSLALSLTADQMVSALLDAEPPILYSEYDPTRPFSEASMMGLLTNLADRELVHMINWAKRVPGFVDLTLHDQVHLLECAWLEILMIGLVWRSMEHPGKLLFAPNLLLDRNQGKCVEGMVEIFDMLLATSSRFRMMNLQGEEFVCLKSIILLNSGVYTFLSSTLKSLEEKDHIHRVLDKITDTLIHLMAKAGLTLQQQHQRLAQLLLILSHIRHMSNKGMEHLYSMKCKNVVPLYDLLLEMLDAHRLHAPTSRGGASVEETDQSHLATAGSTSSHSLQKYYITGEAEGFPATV
How it was run: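 Estradiol at 0.1 nM (final) stimulates the endogenous ER-alpha of VM7Luc4E2 cells carrying an ERE-driven luciferase; compounds are co-incubated 22 h at 37C and luciferase output quantified by luminescence.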

[20] = molecular target: Androgen receptor (Homo sapiens) (UniProt P10275); assay: qHTS assay to identify small molecule antagonists of the androgen receptor (AR) signaling pathway using the MDA cell line in the presence of 0.5 nM R1881 (AID 1259243); also: nearly all actives have a fitted effect of over 50% in size
Chain of Androgen receptor (Homo sapiens) (P10275 whole entry, looked up): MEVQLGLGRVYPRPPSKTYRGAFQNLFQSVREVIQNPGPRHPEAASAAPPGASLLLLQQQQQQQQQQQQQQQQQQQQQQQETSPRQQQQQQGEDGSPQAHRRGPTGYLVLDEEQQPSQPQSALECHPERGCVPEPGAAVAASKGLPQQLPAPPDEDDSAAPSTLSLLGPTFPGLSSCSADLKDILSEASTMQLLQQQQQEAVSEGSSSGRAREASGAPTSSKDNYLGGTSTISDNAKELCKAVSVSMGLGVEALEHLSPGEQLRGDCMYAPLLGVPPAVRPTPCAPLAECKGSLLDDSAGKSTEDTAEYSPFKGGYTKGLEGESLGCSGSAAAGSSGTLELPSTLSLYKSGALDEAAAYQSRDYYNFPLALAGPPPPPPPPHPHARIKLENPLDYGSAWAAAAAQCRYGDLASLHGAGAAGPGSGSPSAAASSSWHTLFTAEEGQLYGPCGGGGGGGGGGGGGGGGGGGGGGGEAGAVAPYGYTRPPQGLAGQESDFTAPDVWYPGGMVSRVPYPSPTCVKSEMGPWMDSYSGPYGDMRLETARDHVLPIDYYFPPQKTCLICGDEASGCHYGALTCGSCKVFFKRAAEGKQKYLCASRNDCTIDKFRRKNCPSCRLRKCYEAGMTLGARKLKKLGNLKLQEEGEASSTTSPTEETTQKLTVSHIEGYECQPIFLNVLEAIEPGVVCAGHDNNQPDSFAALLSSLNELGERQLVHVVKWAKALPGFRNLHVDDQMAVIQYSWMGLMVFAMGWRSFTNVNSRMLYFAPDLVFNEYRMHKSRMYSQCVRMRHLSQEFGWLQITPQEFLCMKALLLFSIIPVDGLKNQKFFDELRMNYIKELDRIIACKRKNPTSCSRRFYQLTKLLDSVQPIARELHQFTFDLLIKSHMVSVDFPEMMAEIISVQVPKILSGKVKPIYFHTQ
How it was run: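 Reporter cells cultured without CO2 receive test chemicals, then 0.5 nM R1881 final; after 16 hr at 37C, ONE-Glo is added and light output recorded.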
% is scaled to controls: 0 for no effect and ±100 for the full control effect.

COP(=O)(OC)O/C(C)=C/C(=O)N(C)C
inactive: outcome [1] | Potency [2] | outcome [3] | Potency [4] | Potency [5] | Potency [6] | Potency [7] | outcome [8] | Potency [9] | outcome [10] | Potency [11] | Potency [12] | outcome [13] | Potency [14] | Potency [15]

C[C@@H](N)[C@@H](O)c1ccccc1
inactive: outcome [1] | Potency [2] | outcome [3] | Potency [4] | Potency [5] | Potency [6] | Potency [16] | Potency [17] | outcome [8] | Potency [9] | outcome [10] | Potency [11] | Potency [18] | Potency [12] | outcome [13] | Potency [14] | Potency [15]

C=C(Cl)CCl
inactive: outcome [1] | Potency [2] | outcome [3] | Potency [4] | Potency [5] | Potency [6] | Potency [7] | Potency [17] | outcome [8] | Potency [9] | outcome [10] | Potency [11] | Potency [19] | Potency [12] | outcome [13] | Potency [14] | Potency [15]

N[C@@H]1C[C@H]1c1ccccc1
inactive: outcome [1] | Potency [2] | outcome [3] | Potency [4] | Potency [5] | Potency [6] | Potency [16] | Potency [17] | outcome [8] | Potency [9] | outcome [10] | Potency [11] | Potency [20] | Potency [18] | Potency [12] | outcome [13] | Potency [14] | Potency [15]

CCCC(C)(COC(N)=O)COC(N)=O
inactive: outcome [1] | Potency [2] | outcome [3] | Potency [4] | Potency [5] | Potency [6] | Potency [7] | Potency [17] | outcome [8] | Potency [9] | outcome [10] | Potency [11] | Potency [18] | Potency [12] | outcome [13] | Potency [14] | Potency [15]

CNC(=O)Oc1cc(C)c(N(C)C)c(C)c1
inactive: outcome [1] | Potency [2] | outcome [3] | Potency [4] | Potency [5] | Potency [6] | Potency [7] | Potency [16] | outcome [8] | Potency [9] | outcome [10] | Potency [11] | Potency [12] | outcome [13] | Potency [14]

Cl/C=C/CCl
inactive: outcome [1] | Potency [2] | outcome [3] | Potency [4] | Potency [5] | Potency [6] | Potency [7] | Potency [17] | outcome [8] | Potency [9] | outcome [10] | Potency [11] | Potency [12] | outcome [13] | Potency [14] | Potency [15]

Clc1cc2c(cc1Cl)Oc1cc(Cl)c(Cl)cc1O2
inactive: activity change, negative = cytotoxicity [1] -12.5% [at 0.29 µM] | cytotoxicity increase [2] -34% [at 0.29 µM] | cytotoxicity [3] -1.33% [at 0.29 µM] | cytotoxicity increase [4] 4.82% [at 0.29 µM] | cytotoxicity increase [5] -18.7% [at 0.29 µM] | activity change, negative = cytotoxic [6] 2.3% [at 0.29 µM] | activity change, negative = cytotoxicity [8] 7.93% [at 0.29 µM] | cytotoxicity increase [9] -6.05% [at 0.29 µM] | activity change, negative = cytotoxicity [10] -0.812% [at 0.349 µM] | viability change, negative = cytotoxic [11] -3.69% [at 0.349 µM] | activity, negative = inhibition [20] 16.7% [at 0.349 µM] | activity change, negative = inhibition [12] 0.908% [at 0.349 µM] | activity change, negative = cytotoxicity [13] 6.76% [at 0.349 µM] | viability change, negative = cytotoxic [14] -1.46% [at 0.349 µM]

CNC(=O)NC(O)C(Cl)(Cl)Cl (stereo unspecified)
inactive: outcome [1] | Potency [2] | outcome [3] | Potency [4] | Potency [5] | Potency [6] | Potency [16] | outcome [8] | outcome [10] | Potency [11] | Potency [20] | Potency [19] | Potency [18] | Potency [12] | outcome [13] | Potency [14] | Potency [15]
